Consider three compounds from PubChem BioAssay (NCI).

The structures appear in SMILES notation. Compounds without any hit were thinned out: in the full panel of roughly 79,000, 15% have a hit. Values without a mark were called inactive. Activity calls are given as the source filed them. Rule as the data show it: active = growth inhibition above about 70%; inactive = the rest.

A short description of test [1]: NCI Yeast Anticancer Drug Screen. Data for the rad50 strain (AID 155).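 Also: 0% = growth of vehicle-only cultures of the same strain.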 The settings on record: S. cerevisiae rad50 strain growth inhibition, hits give high values. The method, boiled down: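 Vehicle-treated cultures provide the reference for the growth inhibition reported for compound-exposed, repair-deficient yeast.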
Test [2] can be described thus: NCI Yeast Anticancer Drug Screen. Data for the mec2-1 strain (AID 157). The settings on record: S. cerevisiae mec2-1 strain, hits give high values. The method, boiled down: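 Cells of the genetically defined mec2-1 yeast strain are incubated with test compound. Inhibition of growth is calculated against vehicle-treated controls.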
The nature of test [3]: NCI Yeast Anticancer Drug Screen. Data for the sgs1 mgt1 strain (AID 161).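 Also: 0% = growth of cultures given vehicle only.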 The settings on record: S. cerevisiae sgs1 mgt1 strain, hits give high values. The method in brief: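 Test agents were incubated with a DNA-repair-mutant yeast strain. Growth was then read and compared against vehicle-treated controls.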
The nature of test [4]: NCI Yeast Anticancer Drug Screen. Data for the cln2 rad14 strain (AID 165).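 Also: 0% = growth equal to vehicle treated cultures.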 The settings on record: S. cerevisiae cln2 rad14 strain, hits give high values. The method, boiled down: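 The screen exposed genetically defined yeast (cln2 rad14) to test compounds and scored growth inhibition relative to vehicle-treated controls.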
Test [5] is described as follows: NCI Yeast Anticancer Drug Screen. Data for the bub3 strain (AID 167). The settings on record: S. cerevisiae bub3 mutant strain, hits give high values. The method in brief:
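Mutant yeast screening strain plus compound; vehicle-treated cultures serve as the 0% inhibition reference.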

Test [6] in a line: NCI Yeast Anticancer Drug Screen. Data for the mlh1 rad18 strain (AID 175). The settings on record: S. cerevisiae mlh1 rad18 strain growth inhibition, hits give high values. The method, boiled down: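 Compound-treated yeast growth, normalised to vehicle controls. Strain bears defined DNA repair mutations.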
[7] abbreviates: at 5.0 µM (retest, dose inferred, filed as 0.5).
The mark [8] stands for this setting: at 50.0 µM (retest, dose inferred, filed as 5.0).

In the case of `C/C=C(\C)CC/C=C/CO[Si](C)(C)C(C)(C)C`, the growth inhibition in test [1] (setting [7]) is -19%; in test [1] (setting [8]) it was -19%; in test [1] (at 50.0 µM), -4.15%; in test [2] (setting [7]), -2%; in test [2] (setting [8]), -19%; in test [2] (at 50.0 µM), 8.7%. Moreover, the growth inhibition in test [3] (setting [7]) is -13%; in test [3] (setting [8]), 13%; in test [3] (at 50.0 µM), 5.25%; in test [4] (setting [7]), 11%; in test [4] (setting [8]), -4%; in test [4] (at 50.0 µM) it was 53.6%. The growth inhibition in test [5] (setting [7]) is 7%; in test [5] (setting [8]), -11%; in test [5] (at 50.0 µM), 2.8%; in test [6] (setting [7]), -16%; in test [6] (setting [8]), -8%; in test [6] (at 50.0 µM) it was 5.75%.

Take `COC1=CC(=O)[C@H]2CC(C)=CC[C@]2(C)C1=O`: the growth inhibition in test [1] (setting [7]) is -3%; in test [1] (setting [8]) it was 2%; in test [1] (at 50.0 µM), 9.35%; in test [2] (setting [7]) it was 1%; in test [2] (setting [8]), 0%; in test [2] (at 50.0 µM) it was 6.55%. Besides, the growth inhibition is 2% in test [3] (setting [7]); 0% in test [3] (setting [8]); -4.75% in test [3] (at 50.0 µM); 1% in test [4] (setting [7]); -2% in test [4] (setting [8]); 84% (active) in test [4] (at 50.0 µM). Also, the growth inhibition is -1% in test [5] (setting [7]); 0% in test [5] (setting [8]); 3.35% in test [5] (at 50.0 µM); -1% in test [6] (setting [7]); 1% in test [6] (setting [8]); 15.1% in test [6] (at 50.0 µM).

For the compound `CCOC(=O)C1(C#N)C(c2ccccc2)C1(C#N)C#N` (centres undefined), the growth inhibition was 18% in test [1] (setting [7]); 85% (active) in test [1] (setting [8]); 97.9% (active) in test [1] (at 50.0 µM); 29% in test [2] (setting [7]); 96% (active) in test [2] (setting [8]); 99.3% (active) in test [2] (at 50.0 µM). Further, the growth inhibition in test [3] (setting [7]) is 31%; in test [3] (setting [8]), 34%; in test [3] (at 50.0 µM), 98.5% (active); in test [4] (setting [7]) it was 9%; in test [4] (setting [8]), 76% (active); in test [4] (at 50.0 µM), 97.8% (active). The growth inhibition in test [5] (setting [7]) is 14%; in test [5] (setting [8]), 92% (active); in test [5] (at 50.0 µM) it was 97.4% (active); in test [6] (setting [7]), 42%; in test [6] (setting [8]) it was 98% (active); in test [6] (at 50.0 µM), 98.8% (active).
